Assay in all cases: PBM binding z-score (relative to random genomic background probes); higher = stronger binding; sequences stand for … in GC…GCGATTGACAGCGTAGAATGAAGG
The test system of experiment [1] is FXR:RXRa (NR concentration 270 nM, RXRa partner concentration 90 nM). Put shortly: (§1)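 Regression normalization was applied to scanned fluorescence from custom Agilent 4×180K protein-binding microarrays. Before scanning, arrays were incubated 1 h with ligand-free nuclear receptor dimers, and binding was detected with antibodies against each partner (one per run). Binding z-scores use the random background probes as reference.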

Experiment [2] deals with LXRa:RXRa (NR concentration 270 nM, RXRa partner concentration 90 nM). Put shortly:
as §1

Experiment [3] has as its system LXRa homodimer (NR concentration 270 nM). Put shortly: as §1
Experiment [4] has as its system LXRb:RXRa (NR concentration 270 nM, RXRa partner concentration 90 nM). A digest of the protocol: as §1
Experiment [5] has as its system LXRb homodimer (NR concentration 270 nM). Put shortly:
as §1

Experiment [6] concerns PPARa:RXRa (NR concentration 270 nM, RXRa partner concentration 90 nM). A digest of the protocol:
as §1

Experiment [7] concerns PPARg:RXRa (NR concentration 180 nM, RXRa partner concentration 90 nM). A digest of the protocol:
as §1

The test system of experiment [8] is PPARg:RXRa 270nM:90nM, anti-RXR (NR concentration 270 nM, RXRa partner concentration 90 nM). Put shortly: as §1
Experiment [9] relates to PPARg:RXRa 30nM:10nM, anti-RXR (NR concentration 30 nM, RXRa partner concentration 10 nM). A digest of the protocol:
as §1

For experiment [10], the system named is PPARg:RXRa 90nM:30nM, anti-RXR (NR concentration 90 nM, RXRa partner concentration 30 nM). Put shortly: as §1
For experiment [11], the system named is PPARg:RXRa DBDmut IVT, anti-RXR (DBD mutation: RXRa K156A/R161A, NR concentration 270 nM, RXRa partner concentration 90 nM). Put shortly: as §1
The subject of experiment [12] is PPARg:RXRa IVT, anti-PPARg (NR concentration 270 nM, RXRa partner concentration 90 nM). Put shortly: as §1
In experiment [13] the test system is PPARg DBDmut:RXRa IVT, anti-PPARg (DBD mutation: PPARg1 K132A/R137A, NR concentration 270 nM, RXRa partner concentration 90 nM). A digest of the protocol: as §1
The subject of experiment [14] is PPARg DBDmut IVT, anti-PPARg (DBD mutation: PPARg1 K132A/R137A, NR concentration 270 nM). Put shortly: as §1
The test system of experiment [15] is PPARg homodimer (NR concentration 180 nM). A digest of the protocol:
as §1

Experiment [16] concerns PXR:RXRa (NR concentration 270 nM, RXRa partner concentration 90 nM). A digest of the protocol:
as §1

In experiment [17] the test system is PXR homodimer (NR concentration 270 nM). A digest of the protocol:
as §1

Experiment [18] relates to RARa:RXR (NR concentration 270 nM, RXRa partner concentration 90 nM). A digest of the protocol: as §1
Experiment [19] concerns RARa homodimer (NR concentration 270 nM). Put shortly:
as §1

In experiment [20] the test system is RARb:RXRa (NR concentration 270 nM, RXRa partner concentration 90 nM). A digest of the protocol: as §1

Take CGTCCAAGGTCAATGCCAGGTCAGTGAAAGCATT: the PBM binding z-score came to 7.1 in experiment [1]; 5.52 in [2]; 3.08 in experiment [3]; 4.42 in experiment [4]; 1.04 in experiment [5]; 5.11 in experiment [6]. In addition, the PBM binding z-score in [7] worked out at 4.05; in experiment [8], 4.59; in experiment [9], 1.16; in [10] it was 3.45; in experiment [11], 2.99; in [12] it was 3.63. In addition, the PBM binding z-score in [13] is 0.209; in [14], -0.326; in experiment [15], 7.26; in experiment [16] it was 5.48; in experiment [17] it was 2.85; in [18] it was 6.58. Moreover, the PBM binding z-score was 1.59 in experiment [19] and 5.39 in [20].
For the sequence TCTAGCAGGCCAGGGGGTCACTCAAGAGGTACGG, the PBM binding z-score in experiment [1] amounted to 3.31; in [2] it was 3.16; in experiment [3], 0.394; in experiment [4] it was 5.14; in experiment [5], 4.6; in experiment [6], 4.64. Further, the PBM binding z-score in experiment [7] worked out at 2.95; in experiment [8], 4.66; in experiment [9] it was 3.29; in experiment [10], 4.43; in experiment [11], 1.72; in [12] it was 3.02. Moreover, the PBM binding z-score in experiment [13] turned out to be 2.08; in experiment [14], 1.84; in experiment [15] it was 2.2; in [16] it was 4.43; in [17] it was 0.579; in experiment [18], 5.03. Besides, the PBM binding z-score was 0.104 in [19] and 3.16 in experiment [20].
On to ATCTCTAGGTTACAAGTTCAGTGAAAGAGAGGAC, for which the PBM binding z-score was 1.64 in experiment [1]; 2.33 in [2]; 1.68 in experiment [3]; 1.55 in experiment [4]; 1.77 in [5]; 2.51 in experiment [6]. Further, the PBM binding z-score in [7] stood at 2.72; in [8] it was 3.25; in experiment [9], 1.77; in experiment [10], 2.97; in [11] it was 4.27; in experiment [12] it was 4.41. Besides, the PBM binding z-score is 1.99 in experiment [13]; 3.28 in [14]; 2.22 in [15]; 2.38 in [16]; 2.41 in experiment [17]; 2.03 in experiment [18]. Also, the PBM binding z-score worked out at 1.88 in [19] and 2.69 in experiment [20].
Consider CCAGAGAGGTGAGAAGGTAACTCAGCCTCGATTA, for which the PBM binding z-score in experiment [1] was 0.595; in experiment [2] it was 0.597; in experiment [3], -0.207; in experiment [4], 1.02; in experiment [5], -0.739; in experiment [6] it was 2.17. For the same sequence, the PBM binding z-score in experiment [7] was 0.83; in experiment [8], 1.36; in experiment [9], 0.216; in [10] it was 0.457; in experiment [11], 2.21; in [12], 1.69. Besides, the PBM binding z-score in [13] is -0.147; in experiment [14] it was -0.518; in [15], 0.918; in experiment [16], 0.339; in [17], 0.0728; in [18] it was 1.04. For the same sequence, the PBM binding z-score in experiment [19] was -0.0942; in experiment [20], 1.57.
On to GCTCGGAGGACAAGGTCAGAGTTTTGTCCGTAGA, for which the PBM binding z-score was 1.98 in experiment [1]; 1.71 in experiment [2]; -0.00501 in experiment [3]; 1.56 in [4]; -0.35 in experiment [5]; 2.42 in experiment [6]. Further, the PBM binding z-score was 0.985 in experiment [7]; 1.89 in [8]; -0.291 in [9]; 0.859 in experiment [10]; 0.207 in experiment [11]; 0.996 in experiment [12]. For the same sequence, the PBM binding z-score was -0.873 in experiment [13]; -1.18 in [14]; 0.43 in experiment [15]; 1.95 in experiment [16]; 0.373 in [17]; 2.23 in experiment [18]. Besides, the PBM binding z-score in experiment [19] is -0.47; in experiment [20] it was 3.46.
For ATCTATAGGTAAAGTTCAGTGAAAGATCGATAGA, the PBM binding z-score in experiment [1] amounted to 1.21; in experiment [2], 1.7; in experiment [3] it was 1.38; in experiment [4], 1.19; in experiment [5], 0.71; in experiment [6], 2.2. Further, the PBM binding z-score in [7] came out at 3.67; in [8], 4.69; in [9], 2.81; in [10] it was 4.71; in experiment [11] it was 1.31; in [12], 1.74. The PBM binding z-score amounted to 1.49 in experiment [13]; 1.19 in experiment [14]; 1.41 in experiment [15]; 1.99 in experiment [16]; 1.33 in experiment [17]; 1.21 in experiment [18]. Further, the PBM binding z-score in [19] worked out at 1.04; in [20], 2.62.
ATCTCTAAGTAAGACTCAGTTCAGTGAAGAACGC: the PBM binding z-score worked out at 0.404 in experiment [1]; 0.702 in experiment [2]; 0.509 in [3]; 0.112 in [4]; 0.924 in [5]; 0.0114 in experiment [6]. The PBM binding z-score was -0.0993 in experiment [7]; 0.324 in experiment [8]; 0.0174 in experiment [9]; 0.392 in experiment [10]; 0.103 in experiment [11]; 0.218 in [12]. In addition, the PBM binding z-score in experiment [13] was 0.885; in [14] it was 1.04; in experiment [15], 0.659; in [16], 0.518; in experiment [17] it was 1.83; in experiment [18] it was 0.541. The PBM binding z-score in experiment [19] is 1.22; in [20] it was 0.15.

For the origin of these results see the supplement of paper PMC6555819.
